Here are results for 16 molecules from PubChem BioAssay (NCI).

The panel holds about 83,000 compounds, 20% with a hit somewhere; the sample as a whole holds those more often.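 Interpretation: 100, growth as untreated; towards 0, rising growth inhibition; 0, no net growth; 0 to -100, cell death. Compounds scoring below 10 were considered active.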 Unmarked numbers belong to inactive results. Activity calls are given as the source filed them.

Assay in all cases: NCI-60 one-dose screen, 48 h (100 = growth as untreated, 0 = no growth, -100 = all killed)
Conditions in all cases: 10 µM unless noted

The subject of assay [1] is T-47D breast.
Assay [2] relates to BT-549 breast.
In assay [3] the test system is MDA-MB-435 melanoma.
Assay [4] deals with SW-620 colon.
In assay [5] the test system is MCF7 breast.
Assay [6] deals with HCT-116 colon.
Assay [7] relates to HCC-2998 colon.
Assay [8] concerns KM12 colon.

For `COc1cccc(-c2nc3sccn3c2-c2ccnc(NCCNC(=O)c3ccccc3)n2)c1`, the growth in assay [1] is 61.9%; in assay [2], 85.1%; in assay [3], 55.2%; in assay [4] it was 114%; in assay [5], 81.7%; in assay [6], 81.8%. The growth in assay [7] is 114%; in assay [8], 87.8%.

As for `COc1cc(/C=C/C(=O)c2c(C)[n+]([O-])c3ccccc3[n+]2[O-])ccc1O`, the growth is 111% in assay [1]; 89.5% in assay [2]; 78.6% in assay [3]; 92.9% in assay [4]; 93% in assay [5]; 91.2% in assay [6]. Moreover, the growth in assay [7] was 116%; in assay [8] it was 108%.

`CCn1c(SCC(=O)c2ccc(Br)cc2)nnc1-c1cc2c([nH]c3ccccc32)c(-c2cccc(O)c2)n1`: the growth was 29.4% in assay [1]; 71.9% in assay [2]; 31.3% in assay [3]; 94.1% in assay [4]; 40.5% in assay [5]; 70.1% in assay [6]. In addition, the growth is 98.4% in assay [7] and 66.5% in assay [8].

As to `O=S(=O)(CCN1CCOCC1)Nc1cc(-c2ccc3ncnc(Nc4ccc(F)c(Cl)c4)c3c2)cnc1Cl`, the growth is -32.6% (active) in assay [1]; -9.24% (active) in assay [2]; 6.92% (active) in assay [3]; 30.4% in assay [4]; 13.6% in assay [5]; 18.9% in assay [6]. Besides, the growth is 17.4% in assay [7] and 20.8% in assay [8].

Turning to `Cc1cn(-c2cc(C(=O)Nc3cccc(-n4ccc5c(NC(=O)c6ccccc6)nccc54)c3)cc(C(F)(F)F)c2)cn1`, the growth was 62.5% in assay [1]; 27.9% in assay [2]; -14.9% (active) in assay [3]; 13.4% in assay [4]; 7.18% (active) in assay [5]; -78.6% (active) in assay [6]. Besides, the values for the growth in assay [7] and in assay [8] were 12.7% and -25.6% (active), respectively.

With `COc1ccccc1N1CCN(CC(O)COc2c(Br)c(Br)c(Br)c3c2OC(C)(C)C3)CC1` (stereo not drawn), the growth in assay [1] is 39.8%; in assay [2], 98.6%; in assay [3], 37.2%; in assay [4], 33.3%; in assay [5] it was 26.8%; in assay [6], 27.4%. For the same molecule, the growth in assay [7] is 39.9%; in assay [8], 35.7%.

With `COc1cc(NC(=O)c2cc(OC)c3ccn(C)c3c2)cc2c1C[C@]1(C)CC[C@@H](O)C(C)(C)[C@H]1O2`, the growth in assay [1] is 57.5%; in assay [2] it was 36.9%; in assay [3], 64%; in assay [4], 57.7%; in assay [5], 38.5%; in assay [6], 43.6%. In addition, the growth in assay [7] was 74.6%; in assay [8], 65.3%.

`CCCCC(=O)Nc1nc2ccc(SCCC)cc2s1`: the growth is 48% in assay [1]; 40.6% in assay [2]; 4.42% (active) in assay [3]; 34.6% in assay [4]; 35% in assay [5]; 31.1% in assay [6]. For the same molecule, the growth in assay [7] was 77.1%; in assay [8], 34.1%.

For `FC(F)(F)c1cccc([Si](F)(c2cccc(C(F)(F)F)c2)c2cccc(C(F)(F)F)c2)c1`, the growth in assay [1] is 40.4%; in assay [2] it was 64.5%; in assay [3], 95%; in assay [4], 82%; in assay [5], 67.1%; in assay [6], 15.6%. Also, the growth was 99% in assay [7] and 74.8% in assay [8].

Take `CCC1S/C(=N\N=C(/C)c2ccco2)N(c2ccccc2)C1=O` (stereo not drawn): the growth in assay [1] is 107%; in assay [2] it was 106%; in assay [3], 92.7%; in assay [4] it was 119%; in assay [5] it was 81%; in assay [6], 68.6%. Further, the growth was 112% in assay [7] and 86.1% in assay [8].

For the molecule `CCCCOc1c(N)cc(Cl)cc1C(=O)OCCN(CC)CC`, the growth in assay [1] is 99.8%; in assay [2], 76.5%; in assay [3] it was 111%; in assay [4] it was 99.2%; in assay [5] it was 93.3%; in assay [6], 80.3%. Moreover, the growth is 109% in assay [7] and 104% in assay [8].

Regarding `COc1cc2nc(C(=O)N3CCCCC3)cc(Nc3ccccc3)c2cc1OC`, the growth in assay [1] was 91.2%; in assay [2], 102%; in assay [3], 104%; in assay [4], 107%; in assay [5], 96.5%; in assay [6], 99.9%. Also, the values for the growth in assay [7] and in assay [8] were 105% and 99.3%, respectively.

As to `COc1ccc2c(c1)OC(N)=C(C#N)C2c1ccc(F)c(F)c1` (stereo not drawn), the growth in assay [1] is 46.8%; in assay [2], 48.3%; in assay [3], -18.6% (active); in assay [4] it was 21.3%; in assay [5] it was 18.8%; in assay [6], 24.2%. In addition, the figures for the growth in assay [7] and in assay [8] were 49.7% and 28.6%, respectively.

On to `COc1cc(C(=O)NNC(=O)c2ccccc2C(=O)O)cc(OC)c1OC`, for which the growth was 39.5% in assay [1]; 58.4% in assay [2]; 60.4% in assay [3]; 36.9% in assay [4]; 30.1% in assay [5]; 29% in assay [6]. Further, the growth is 68.5% in assay [7] and 36.9% in assay [8].

`CNCCCOc1c(Br)cc(CCNC(=O)/C(Cc2ccc(OC)c(Br)c2)=N/O)cc1Br`: the growth is 54.7% in assay [1]; 56.8% in assay [2]; 41% in assay [3]; 41% in assay [4]; 19% in assay [5]; 19.8% in assay [6]. Further, the growth in assay [7] was 46%; in assay [8] it was 42.1%.

In the case of `CC12CCC3C(CCC4CC(O)CCC43C)C1C/C(=C/O)C(=O)O2` (stereo not drawn), the growth in assay [1] was 106%; in assay [2], 109%; in assay [3] it was 111%; in assay [4], 102%; in assay [5], 102%; in assay [6] it was 104%. Also, the growth in assay [7] was 103%; in assay [8], 97.8%.
